In PubChem BioAssay (Tox21):
Records with an inconclusive call do not appear. Where a call stands in place of a potency, no number is given. Values without a mark were called inactive. Activity calls are given as the source filed them. Calls come from the whole dose curve; as a rule, active = well fitted cell-killing curve with a large enough effect in the repeat runs; inconclusive = weak or mixed curves, or effect the other way; inactive = flat fitted curve, though single readings scatter.

Key:
[1] = cAMP Responsive Elements (CRE) small molecule antagonists, cell-based qHTS assay: qHTS cell viability counter screen (AID 2060913); note: nearly all actives have a fitted effect of over 40% in size
Method in brief: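 CRE-bla HEK293T cells (2,000/well, 18 h) given compound plus NKH477 0.25 uM final for 3 h at 37C; viability counter-screen by CellTiter-Glo luminescence in same wells after 30 min.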

[2] = cAMP Responsive Elements (CRE) small molecule agonists, cell-based qHTS assay: qHTS cell viability counter screen (AID 2060914);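 note: viability read after 3 h of compound exposure; nearly all actives have a fitted effect of over 50% in size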
Method in brief: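 CRE-bla HEK293T cells in 10% dialyzed FBS medium were exposed to compounds for 3 h at 37C after 18 h plating. CellTiter-Glo was then added in the same wells, and luminescence was read after 30 min at room temperature.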

Structure (SMILES) | Potency [1] | Potency [2] | viability change, negative = cytotoxic [1] | activity change, negative = cytotoxicity [2]
Nc1ccc(Nc2ccccc2)cc1 | inactive | inactive | – | –
OCC(CO)N[C@H]1C[C@](O)(CO)[C@@H](O)[C@H](O)[C@H]1O | inactive | inactive | – | –
CC(=O)Nc1ccc(N=Nc2cc(C)ccc2O)cc1 | inactive | inactive | – | –
CCCCC(CC)COCCCN (stereo unspecified) | inactive | inactive | – | –
O=C(Cl)c1c(Cl)c(Cl)c(C(=O)Cl)c(Cl)c1Cl | inactive | inactive | – | –
CC1=C(C=O)C(C)(C)CCC1 | inactive | inactive | – | –
Cc1ccc(NC(=O)N(C)C)cc1NC(=O)N(C)C | inactive | inactive | – | –
C1OCOCO1 | inactive | inactive | – | –
CCCCCOc1ccc(C2SC(=O)NC2=O)cc1OCC (stereo unspecified) | inactive | inactive | – | –
CCCCCCCCCCCCCCCCOS(=O)(=O)O | inactive | inactive | – | –
CC1(C)CC(OC(=O)CCCCCCCCC(=O)OC2CC(C)(C)NC(C)(C)C2)CC(C)(C)N1 | – | – | -1.62% [at 18.9 µM] | 1.68% [at 18.9 µM]
Nc1ccc(/C=C/c2ccc(N)cc2S(=O)(=O)O)c(S(=O)(=O)O)c1 | – | – | 3.88% [at 0.349 µM] | 6.77% [at 0.349 µM]
C=CC(O)CCCCC (stereo unspecified) | inactive | inactive | – | –
